A word on the AC50: it is the concentration giving half of the maximal activity seen.

Activity calls are given as the source filed them. Rule for the calls: active = hit-call score of the fitted dose curve at least 0.9, where 1 is the maximum; inactive = score below 0.9.

This passage reports outcome and AC50 results from PubChem BioAssay (EPA / NIEHS).

Experiment [1] is described as follows: APR_HepG2_NuclearSize_24hr: Apredica 24-hour HepG2 Assay for Nuclear Size (AID 2282907). The settings on record: high-content imaging, actives raise or lower the signal. Summed up:
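After fixation and permeabilization, 24-hr-treated HepG2 cells were stained with Hoechst 33342 and imaged on an ArrayScan (20x). Doses spanned 0.39–200 uM in duplicate. Nuclear diameter changes in either direction were fitted relative to 0.5% DMSO controls.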

A short description of experiment [2]: APR_HepG2_CellLoss_24hr: Apredica 24-hour HepG2 Assay for Cell Loss (AID 2282908).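 For AC50: fit in both directions so a hit may be cell loss or gain.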 The settings on record: high-content imaging. In short, it runs like this: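 Duplicate wells received compound at ten concentrations (0.39–200 uM; final DMSO 0.5% v/v). After fixation with formaldehyde, nuclei stained with Hoechst 33342 were imaged at 20x. Loss or gain of cell count was fitted relative to DMSO controls.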

Experiment [3] is described as follows: APR_HepG2_MicrotubuleCSK_24hr: Apredica 24-hour HepG2 Assay for Microtubule CSK Stabilty (AID 2282909). The settings on record: HepG2 microtubule cytoskeleton imaging, actives raise or lower the signal. In short, it runs like this: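 Microtubule stability is scored from tubulin immunofluorescence in fixed HepG2 cells imaged at 20x. Cells receive ten compound concentrations up to 200 uM for 24 h; taxol and DMSO serve as positive and negative controls.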

Experiment [4] can be described thus: APR_HepG2_MitoticArrest_24hr: Apredica 24-hour HepG2 Assay for Mitotic Arrest (AID 2282910). The settings on record: high-content imaging, actives raise or lower the signal. In short, it runs like this:
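High-content imaging of fixed HepG2 cells labeled with Hoechst 33342 and anti-phospho-histone H3, after 24 h treatment. Ten concentrations 0.39 to 200 uM in duplicate, final DMSO 0.5%; changes fitted both directions relative to DMSO.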

A short description of experiment [5]: APR_HepG2_MitoMembPot_24hr: Apredica 24-hour HepG2 Assay for Mitochondrial Membrane Potential (AID 2282911). Conditions: imaging, actives raise or lower the signal. In short, it runs like this: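 HepG2 cells exposed 24 h to 0.39–200 uM compounds in duplicate, 0.5% v/v DMSO final. MitoTracker Red CMXRos 250 nM loaded 30 min before formaldehyde fixation; high-content imaging at 20x, bidirectional fit versus DMSO.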

The nature of experiment [6]: APR_HepG2_MitoMass_24hr: Apredica 24-hour HepG2 Assay for Mitochondrial Mass (AID 2282912). The settings on record: high-content imaging, actives raise or lower the signal. In short, it runs like this:
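Readout: fluorescence of MitoTracker Red CMXRos (250 nM, added 30 min pre-fixation) in fixed HepG2 cells imaged by HCS. Exposure lasted 24 hr at 0.39–200 uM; increases and decreases were both fitted relative to DMSO.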

The nature of experiment [7]: APR_HepG2_p53Act_24hr: Apredica 24-hour HepG2 Assay for p53 Activation (AID 2282913).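 Note: p53 protein immunofluorescence averaged per cell in HepG2 with Hoechst nuclei.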 The settings on record: high-content imaging, actives raise or lower the signal. Summed up:
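HepG2 cells exposed 24 h to compounds at 0.39–200 uM in duplicate, 0.5% v/v DMSO final; fixed, permeabilized, stained with anti-p53 antibody and Hoechst 33342; fluorescence imaging; bidirectional curve fit versus DMSO.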

Experiment [8] can be described thus: APR_HepG2_P-H2AX_72hr: Apredica 72-hour HepG2 Assay for H2AX Phosphorylation (AID 2282916).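 Note: phospho-histone H2A.x immunostain intensity per cell marking DNA damage.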 The settings on record: imaging, actives raise or lower the signal. Summed up:
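Phospho-H2A.x imaging endpoint in HepG2 after 72 hr compound exposure (0.39–200 uM, duplicate wells). Activity derived by bidirectional curve fitting with DMSO as baseline.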

Experiment [9] in a line: APR_HepG2_MitoMembPot_72hr: Apredica 72-hour HepG2 Assay for Mitochondrial Membrane Potential (AID 2282917). Conditions: imaging, actives raise or lower the signal. In short, it runs like this: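 Membrane potential read by MitoTracker Red CMXRos (250 nM, 30 min, pre-fixation) fluorescence imaging of HepG2 after 72 hr exposure. Ten concentrations, 0.39–200 uM, duplicate wells, 0.5% DMSO; fitted in both directions against DMSO baseline.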

The nature of experiment [10]: APR_HepG2_MicrotubuleCSK_72hr: Apredica 72-hour HepG2 Assay for Microtubule CSK Stabilty (AID 2282919). The settings on record: HepG2 microtubule cytoskeleton, high-content imaging, actives raise or lower the signal. Summed up:
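High-content imaging of alpha-tubulin staining in fixed HepG2 cells after 72 hr treatment with ten concentrations from 0.39 to 200 uM (0.5% DMSO). Fitting was bidirectional against DMSO; taxol served as positive control.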

Experiment [11] in a line: APR_HepG2_P-H2AX_24hr: Apredica 24-hour HepG2 Assay for H2AX Phosphorylation (AID 2282920). The settings on record: high-content imaging, actives raise or lower the signal. In short, it runs like this: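 HepG2 cells dosed 24 h at 0.39–200 uM (10 points, duplicate, 0.5% DMSO final). Formaldehyde-fixed and permeabilized, then immunostained for phospho-H2A.x with Hoechst. Fluorescence quantified by high-content imaging, fitted bidirectionally versus DMSO.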

Experiment [12] can be described thus: APR_HepG2_StressKinase_72hr: Apredica 72-hour HepG2 Assay for Stress Kinase (AID 2282921). Conditions: HepG2 stress kinase (phospho-c-Jun) imaging, actives raise or lower the signal. Summed up: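 Stress kinase signal reflects nuclear phospho-c-Jun staining in fixed, permeabilized cells exposed 72 h to compound at 0.39–200 uM; DMSO-normalized, fitted for increases or decreases.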

Experiment [13] can be described thus: APR_HepG2_StressKinase_24hr: Apredica 24-hour HepG2 Assay for Stress Kinase (AID 2282922). Conditions: HepG2 stress kinase (phospho-c-Jun) imaging, actives raise or lower the signal. Summed up: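 High-content imaging of phospho-c-Jun immunofluorescence in fixed, permeabilized HepG2 cells after 24 h dosing. Ten concentrations, 0.39 to 200 uM, run in duplicate at 0.5% v/v DMSO; gain or loss of signal versus DMSO.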

Experiment [14] is described as follows: APR_HepG2_p53Act_72hr: Apredica 72-hour HepG2 Assay for p53 Activation (AID 2282923).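 Note: average cellular p53 protein immunofluorescence intensity in HepG2 cells.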 Conditions: high-content imaging, actives raise or lower the signal. Summed up: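 Fixed-cell p53 staining (sheep primary, Cy5 secondary) measured by fluorescence imaging following 72 hr treatment at 0.39–200 uM in 0.5% DMSO; DMSO served as negative control and baseline.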

Experiment [15] can be described thus: APR_HepG2_MitoMass_72hr: Apredica 72-hour HepG2 Assay for Mitochondrial Mass (AID 2282924).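 Note: MitoTracker Red CMXRos stain intensity per cell imaged as mitochondrial mass.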 Conditions: high-content imaging, actives raise or lower the signal. In short, it runs like this: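 Readout is imaged MitoTracker Red (250 nM, 30 min, pre-fixation) signal, fitted bidirectionally against DMSO baseline. Human HepG2 liver cells received compound 0.39–200 uM in duplicate for 72 hr, final DMSO 0.5%.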

A short description of experiment [16]: APR_HepG2_NuclearSize_72hr: Apredica 72-hour HepG2 Assay for Nuclear Size (AID 2282925). The settings on record: high-content imaging, actives raise or lower the signal. Summed up: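 Nuclear size was read by high-content imaging of Hoechst 33342 stain after formaldehyde fixation. Compounds ran 72 h on HepG2 at 0.39 to 200 uM, with final DMSO 0.5% v/v. Curves fitted both directions relative to DMSO control.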

Experiment [17] can be described thus: APR_HepG2_MitoticArrest_72hr: Apredica 72-hour HepG2 Assay for Mitotic Arrest (AID 2282918). The settings on record: high-content imaging, actives raise or lower the signal. In short, it runs like this: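 HepG2 cells treated 72 h at 0.39–200 uM, 0.5% DMSO final; formaldehyde-fixed, stained with Hoechst 33342 and phospho-histone H3 antibody, imaged by high-content fluorescence; bidirectional fit versus DMSO.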

A short description of experiment [18]: APR_HepG2_CellLoss_72hr: Apredica 72-hour HepG2 Assay for Cell Loss (AID 2282915). The settings on record: high-content imaging. Summed up: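 Cell number comes from Hoechst 33342-labelled nuclei, imaged at 20x after 3.7% formaldehyde fixation. Dosing was 0.39–200 uM, ten concentrations in duplicate, 0.5% DMSO final, for 72 h. Bidirectional fit relative to DMSO baseline.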

As for `ClC1=C(Cl)[C@]2(Cl)[C@@H]3[C@@H](Cl)[C@H]4O[C@H]4[C@@H]3C1(Cl)C2(Cl)Cl`, the outcome in experiment [1], in experiment [5], in experiment [6], in experiment [9], in experiment [10] and in [12] was inactive. The result in experiment [13], in experiment [15] and in experiment [16] was inactive. Also, the AC50 is 81.7 µM (active) in experiment [2]; 82.1 µM (active) in experiment [3]; 66.5 µM (active) in [4]; 87.7 µM (active) in experiment [7]; 48.2 µM (active) in experiment [8]; 62.3 µM (active) in experiment [11]. Also, in [14], the AC50 is 54.5 µM (active).
Take `ClC(Cl)=C(c1ccc(Cl)cc1)c1ccc(Cl)cc1`: the compound was called inactive in experiment [1], in experiment [3], in [8], in experiment [9], in [10] and in experiment [12]. Also, the compound was called inactive in [13] and in experiment [16]. In addition, the AC50 in [2] was 55.3 µM (active); in [4], 60.7 µM (active); in experiment [5], 23.2 µM (active); in experiment [6], 50.4 µM (active); in [7] it was 57.2 µM (active); in [17] it was 22.5 µM (active). For the same compound, the AC50 in experiment [11] was 53.7 µM (active); in experiment [15] it was 60.2 µM (active).
For the compound `CC(c1ccc(O)cc1)(c1ccc(O)cc1)c1ccc(O)cc1`, the result in [1], in experiment [3], in experiment [9], in [10], in experiment [12] and in experiment [13] was inactive. The AC50 in [2] was 113 µM (active); in [4] it was 107 µM (active); in [5] it was 29.5 µM (active); in experiment [6], 109 µM (active); in experiment [7], 104 µM (active); in [8], 95.4 µM (active). Moreover, the concentration at half-maximal activity (AC50) was 111 µM (active) in experiment [11], 110 µM (active) in [14], 170 µM (active) in [15] and 105 µM (active) in experiment [16].
On to `c1cc2ccc3cccc4ccc(c1)c2c34`, for which the outcome in experiment [1], in experiment [2], in experiment [3], in experiment [4], in experiment [6] and in experiment [7] was inactive. Further, the call in experiment [9], in experiment [10], in experiment [11], in experiment [12], in [13] and in experiment [15] was inactive. Besides, the AC50 was 92.1 µM (active) in [5], 104 µM (active) in experiment [8] and 113 µM (active) in experiment [16].
For the compound `CCCCCCCCOC(=O)c1ccccc1C(=O)OCCCCCCCC`, the compound was classed as inactive in experiment [1], in [2], in experiment [3], in experiment [4], in [5] and in experiment [6]. The result in experiment [7], in experiment [18], in [8], in experiment [9], in experiment [10] and in experiment [11] was inactive. Moreover, the outcome in [12], in [13], in experiment [15] and in experiment [16] was inactive.
In the case of `CCC(C)c1cc([N+](=O)[O-])cc([N+](=O)[O-])c1O` (configuration not stated), the compound was classed as inactive in experiment [1], in experiment [2], in experiment [3], in [4], in experiment [6] and in [7]. In addition, the compound was called inactive in experiment [17], in [10], in experiment [12], in experiment [13], in experiment [14] and in experiment [16]. In addition, the AC50 in [5] is 100 µM (active); in experiment [8], 69.7 µM (active); in [9], 111 µM (active); in experiment [11] it was 67.4 µM (active); in [15] it was 72.3 µM (active).
Consider `O=C(N[C@H]1CN2CCC1CC2)c1cc2ccoc2cn1`, for which the compound was classed as inactive in [1], in [2], in experiment [3], in experiment [4], in experiment [6] and in [7]. The compound was classed as inactive in experiment [8], in [9], in [10], in experiment [11], in [12] and in [13]. For the same compound, the call in experiment [15] and in [16] was inactive. Moreover, the AC50 in experiment [5] is 0.0336 µM (active).
Take `c1ccc(-c2ccccc2)cc1`: the outcome in [1], in experiment [2], in experiment [3], in [4], in experiment [5] and in experiment [6] was inactive. Also, the result in experiment [7], in experiment [18], in [8], in [9], in experiment [10] and in [11] was inactive. For the same compound, the result in [12], in experiment [13], in [15] and in experiment [16] was inactive.
